From PubChem
In the library only some 1.2% were active in any assay of this set; here they are far more common.
TSG101-PTAP inh: qHTS Assay for Iinhibitors of HIV-1 Budding by Blocking the Interaction of PTAP/TSG101; 340,000 tested, under 10 active; Fluorescence polarization, FITC-PTAP peptide / Tsg101 binding; Potency, µM (titrated, usually from 115 µM), without a hit: at the highest dose activity change, negative = inhibition, most hits filed as inhibitors; active = well fitted inhibition curve with a large enough effect in the main read-out, with a control signal flat, not every such curve was filed as active; inconclusive = small, poorly fitted or top-dose-only effect, or effect the other way, or a change in a side signal; inactive = no such curve, though single readings can be large or run the other way; note: potency is the fitted concentration of half-maximal effect; % of control where 0% means no effect
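Fluorescence anisotropy tracks displacement of a FITC-tagged PTAP peptide (50 nM) from the Tsg101 binding domain (10 uM), following a 20 min room-temperature incubation at pH 7.5.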
hERG WT inh: qHTS for Inhibitors of KCHN2 3.1: Wildtype qHTS. U2OS, BacMam KCNH2, thallium flux FluxOr; hits give low values. 340,000 tested, 0.37% active. AID 720551, 2013. activity change, % at 1.84 µM;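 active = maximum activity change below -70%; inconclusive = maximum activity change between -70% and -50%; inactive = maximum activity change above -50%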; note: % is set by controls: 0 for no effect and ±100 for the full control effect
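U2OS cells transduced with wild-type KCNH2 virus are loaded with FluxOr dye for 45 min, and thallium flux is measured in kinetic reads before and after stimulation buffer. Rate constants are normalized to DMSO controls.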
Tb PFK block: qHTS Assay to Find Inhibitors of T. brucei phosphofructokinase; Potency, µM (titrated, usually from 57.5 µM), for the others: at the highest dose activity, negative = inhibition, hits mostly inhibitors; 330,000 tested, 0.17% active; T. brucei PFK, ADP-Glo luminescence; ATP-dependent 6-phosphofructokinase (Trypanosoma brucei brucei), O15648; active = well fitted inhibition curve with a large enough effect; inconclusive = small, poorly fitted or top-dose-only effect, or effect the other way;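 note: potency is the fitted concentration of half-maximal effect; 0% = uninhibited 1x PFK enzyme wells and -100% = no-enzyme wells; nearly all actives have a fitted effect of over 60% in size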
Target sequence (O15648 whole entry, looked up): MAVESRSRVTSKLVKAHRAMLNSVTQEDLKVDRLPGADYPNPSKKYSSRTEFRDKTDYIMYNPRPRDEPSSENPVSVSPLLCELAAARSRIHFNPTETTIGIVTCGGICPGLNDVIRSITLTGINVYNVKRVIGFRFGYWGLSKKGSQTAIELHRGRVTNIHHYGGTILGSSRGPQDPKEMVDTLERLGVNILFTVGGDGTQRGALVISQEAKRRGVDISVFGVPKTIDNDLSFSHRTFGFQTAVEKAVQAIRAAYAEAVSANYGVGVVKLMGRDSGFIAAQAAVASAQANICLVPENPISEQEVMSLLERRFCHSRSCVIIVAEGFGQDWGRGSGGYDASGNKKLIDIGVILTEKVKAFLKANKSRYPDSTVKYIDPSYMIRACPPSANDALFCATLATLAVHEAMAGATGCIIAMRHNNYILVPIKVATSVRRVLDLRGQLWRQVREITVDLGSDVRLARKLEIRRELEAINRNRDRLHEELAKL
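Luminescent ADP detection (ADP-Glo, two-step: ATP depletion then ADP-to-ATP conversion for luciferase) reported PFK activity after 45 min room-temperature reaction of 1.25 nM enzyme with 0.5 mM F6P and 0.1 mM ATP at pH 8.0.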
KCNH2 3.1 inh: qHTS for Inhibitors of KCHN2 3.1: Mutant qHTS; Potassium voltage-gated channel subfamily H member 2, brain isoform KCNH2 3.1 (human); U2OS KCNH2 3.1, thallium flux FluxOr; hits give low values; activity change, % (tested at about 1.8 µM); 340,000 tested, 0.95% active; AID 720553, 2013;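 active = maximum activity change below -70%; inconclusive = maximum activity change from -70% to -50%; inactive = maximum activity change above -50%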;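 note: thallium influx rate constant from kinetic fluorescence after stimulation buffer; % is set by controls: 0 for no effect and ±100 for the full control effect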
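FluxOr-based Tl+ influx in U2OS cells transduced with KCNH2 3.1 virus; rate constants normalized to DMSO controls.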
An asterisk follows results filed as active; u = inconclusive; x = not tested or not shown; [ ] = remark or other dose.

SMILES	TSG101-PTAP inh	hERG WT inh	Tb PFK block	KCNH2 3.1 inh
CCn1c(=S)sc2c(=O)n(CC(=O)Nc3ccccc3C(F)(F)F)c(C)nc21	1.9%	-7.0	-3.5%	19.6
CCNc1nc(SCCOc2ccc(C)cc2)nc(N(C)C)n1	-6.4%	55.4	6.4%	-3.9
CSc1nnc(-c2cnccn2)n1C	-4.5%	-14.5	-2.4%	-96.9*
CC1(OC(=O)CCc2ccccc2)C(=O)C=C2C=C(c3ccc(C#N)cc3)N(CCc3c[nH]c4ccccc34)C=C2C1=O (stereo not drawn)	-0.5%	-6.9	-4.1%	-2.8
COc1ccc(S(=O)(=O)NCC2CCCO2)cc1NC(=O)c1ccccc1F (stereo not drawn)	-8.0%	2.9	-11.8%	-25.7
COc1ccc(N(Cc2cc3ccccc3[nH]c2=O)S(C)(=O)=O)cc1	-1.7%	0.4	3.0%	-29.1
Cc1ccc(S(=O)(=O)Nc2ccc3c(c2)nc(CCN2CCCCC2)n3C)cc1	-2.0%	22.1	1.2%	u
COc1ccc(S(=O)(=O)N2CCOCC2)cc1NC(=O)Cc1coc2cc(C)c(C)cc12	-0.2%	-45.8	-3.9%	-15.8
CCc1ccccc1NC(=O)C1=CN2CCS(=O)(=O)N=C2C=C1	-0.3%	-0.7	0.0%	11.0
COC(=O)c1cc(C(=O)c2cc(Cl)ccc2O)coc1=N	-2.0%	-172.0*	8.4%	-5.4
CC(C)C(c1nnnn1Cc1ccc(F)cc1)N1CCN(Cc2ccc3c(c2)OCO3)CC1 (stereo not drawn)	0.6%	1.4	-0.7%	-71.4*
C=CCn1c(SCC(=O)c2ccc(O)c(O)c2)nnc1-c1cccc(OC)c1	-7.3%	0.0	0.0%	10.6
COc1ccc(/C=C(\NC(=O)c2ccc([N+](=O)[O-])cc2)C(=O)NCCN2CCOCC2)cc1	-1.7%	-118.1*	0.0%	-77.9*
CC(N=Cc1cc([N+](=O)[O-])ccc1O)c1ccccc1 (stereo not drawn)	-8.0%	-170.0*	u	1.0
O=C(NCc1ccccc1)c1onc(CSc2ccc(F)cc2)c1C(=O)NCc1ccccc1	2.6%	0.8	x	8.5
Cc1cc(OCCN2CCC(Cc3ccccc3)CC2)ccc1[N+](=O)[O-]	0.8%	-0.5	-2.8%	-71.0*
Cc1ccc(-c2nc(CS(=O)(=O)CC(=O)NC3CCCCCC3)c(C)o2)cc1	-1.5%	4.0	0.7%	-2.2
Cc1ccc(S(=O)(=O)N2CCOCC2)cc1NC(=O)COC(=O)CNC(=O)c1ccccc1	-2.9%	5.6	-7.5%	-97.7*
O=C(O)CCCCCNC(=O)c1cccc(Br)c1	-3.7%	3.1	1.8%	-3.2
CCN(CC)c1ccc(S(=O)(=O)N2CCOCC2)cc1NC(=O)CSc1nncs1	-0.5%	-215.2*	3.0%	-186.6*
O=C(Cc1ccccc1)Nc1ccccc1C(=O)Nc1ccccc1	-2.3%	5.6	-7.6%	-123.3*
COc1cccc(-c2nnc(NC(=O)C3CCCCC3)o2)c1	0.6%	-20.4	-0.3%	-84.2*
CC1CCCCN1C(=O)c1ccc(NC(=O)c2ccccc2Cl)cc1 (stereo not drawn)	-0.7%	-201.7*	-5.0%	u
NC(=O)COC(=O)CC(c1ccccc1)c1ccccc1	-6.4%	8.3	-0.6%	-94.1*
OC(COc1ccc(-c2ccccc2)cc1)CN1CCCCC1 (stereo not drawn)	x	14.2	x	-73.2*
SMILES	TSG101-PTAP inh	hERG WT inh	Tb PFK block	KCNH2 3.1 inh
Cn1nc(C(=O)NCCOc2ccccc2)c2ccccc2c1=O	-0.2%	4.9	-6.0%	-119.2*
O=C(COC(=O)c1ccc(Cl)nc1)Nc1ccc(S(=O)(=O)N2CCCC2)cc1	-7.4%	1.2	-5.4%	-8.7
COc1ccccc1/C=C/CN1CCCC(CO)(Cc2cccc(Cl)c2)C1 (stereo not drawn)	-1.0%	-0.4	-2.0%	-41.7
C=CCN(c1ccc(C(=O)Nc2ccc3c(c2)n(C)c(=O)n3C)cc1)S(C)(=O)=O	1.3%	-283.9*	4.1%	4.2
CCOc1cccc2cc(C(=O)Nc3cc(C)on3)c(=O)oc12	-5.6%	-0.1	-2.2%	-77.5*
O=C(C1CC(=O)N(C2CCCCC2)C1)N1CCN(c2cccc(C(F)(F)F)c2)CC1 (stereo not drawn)	-6.6%	1.1	u	-3.1
